Laboratory results as given in PubChem BioAssay (Tox21).
“And” between values parts separate entries of the source, which are not always exact repeats. Identical values can stand only once. Results filed as inconclusive are left out. Some compounds were tested as several samples or in several runs, with calls that do not always agree. The source made the active and inactive calls. Calls follow the shape of the dose curve; as a rule, active = well fitted activation curve with a large enough effect in the repeat runs; inconclusive = weak or mixed curves; inactive = flat fitted curve, though single readings scatter.

Test: A CellTox Green Cytotoxicity Assay to monitor cytotoxicity in HEK293 cells - 8 hour (AID 1224884); also: nearly all actives have a fitted effect of over 35% in size
Conditions: CellTox Green fluorescence; series mostly up to 76.8 µM; cytotoxicity increase: at the top concentration
Text: National Center for Advancing Translational Sciences [NCATS]
NIH Chemical Genomics Center [NCGC]
U.S. Environmental Protection Agency [EPA]
National Institutes of Environmental Health Sciences [NIEHS]
National Toxicology Program [NTP]
Cell-based models are critical for drug discovery. Determining the natural cytotoxic effects resulting from test compounds is an essential research activity. A CellTox Green Cytotoxicity Assay to monitor cytotoxicity in real time of continues cell culture during 40 hours of the compound treatment was used to screen Tox21 10K library compounds in Hek293 cells. CellTox Green Cytotoxicity Assay is a nonlytic, homogeneous, biofluorescent method to measure cytotoxicity in cell culture after experimental manipulation. The assay system uses a proprietary asymmetric cyanine dye that is excluded from viable cells but preferentially stains the dead cell's DNA. […] Viable cells produce no appreciable increases in fluorescence. Therefore, the fluorescence signal produced by the binding interaction with dead cell DNA is proportional to cytotoxicity.
The mixture of Hek293 cell suspension and reagents were dispensed at 600cells/6 ul/well in 1536-well tissue culture treated black solid bottom plates using a Multidrop dispenser. After the assay plates were incubated at a 37 C/5% CO2 incubator for 5 hours, 23 nL of compounds dissolved in DMSO, positive and negative controls was transferred to the assay plate by a pintool work station. The plates were incubated at 37 C for 40 hours. The fluorescence intensity were measured at 0h, 8h, 16h, 24h, 32h and 40h time points using ViewLux plate reader during compound treatment.
% is scaled to controls: 0 for no effect and ±100 for the full control effect; potency is read from the fitted curve at half-maximal effect.

SMILES | cytotoxicity increase | Potency
COc1c2c(cc3c1OCO3)CCN(C)C2 | -3.31% [at 35.3 µM] (inactive) | –
C=CCOC(=O)c1ccccc1N | 14.1% (inactive) | –
O=C(NC(=O)c1c(F)cccc1F)Nc1ccc(Oc2ccc(C(F)(F)F)cc2Cl)cc1F | 13.9% (inactive) | –
CN=C=O | 11.2% (inactive) | –
CCOC(=O)CCN(SN(C)C(=O)Oc1cccc2c1OC(C)(C)C2)C(C)C | 13.4% (inactive) | –
ClCBr | -2.6% (inactive) | –
CO/N=C(/C1=NOCCO1)c1ccccc1Oc1ncnc(Oc2ccccc2Cl)c1F | 1.37% (inactive) | –
O=C(Cl)c1ccccc1F | -1.49% (inactive) | –
CC1(C)C(C=C(Cl)Cl)C1C(=O)OC(C#N)c1ccc(F)c(Oc2ccccc2)c1 (stereo not given) | -7.14% (inactive) | –
FC(F)C(F)(F)OCC(Cn1cncn1)c1ccc(Cl)cc1Cl (stereo not given) | 0.536% (inactive) | –
CC[N+]1(CC)CCC(OC(=O)C(O)(c2ccccc2)c2ccccc2)C1 (stereo not given) | -9.04% [at 35.3 µM] (inactive) | –
Nc1ccc(Cl)cc1C(=O)c1ccccc1F | -17.9% [at 35.3 µM] (inactive) | –
CN1CCc2cc(Cl)c(O)cc2[C@H]2c3ccccc3CC[C@@H]21 | -1.61% [at 35.3 µM] (inactive) | –
CSC(=O)c1c(C(F)F)nc(C(F)(F)F)c(C(=O)SC)c1CC(C)C | -3.18% (inactive) | –
c1ccc(N=NNc2ccccc2)cc1 | – | inactive
CC(C)C(Br)C(=O)NC(N)=O (stereo not given) | 7.29% [at 35.3 µM] (inactive) | –
CCC(C)Br (stereo not given) | -2.89% (inactive) | –
CN(C)CCc1c[nH]c2ccccc12 | -9.46% (inactive) | –
O=S(=O)(O)F | 7.62% (inactive) | –
Oc1cccc(Cl)c1Cl | 10.6% (inactive) | –

SMILES | cytotoxicity increase | Potency
CCCCN(CCCC)C(=S)S | 3.24% (inactive) | –
CCOP(=O)(OCC)Oc1cc(C)nc(C(C)C)n1 | -2.7% (inactive) | –
CC(=O)[O-].CC(=O)[O-].[Co+2] | -0.838% (inactive) | –
O.O.O.O.O.O.O=S(=O)([O-])[O-].[Ni+2] | -17.6% [at 35.3 µM] (inactive) | –
COP(=O)(OC)Oc1ccc([N+](=O)[O-])cc1 | -2.52% (inactive) | –
CO/N=C(\C(=O)OC)c1ccccc1CO/N=C(\C)c1cccc(C(F)(F)F)c1 | 18.4% (inactive) | –
Clc1c(Cl)c(Cl)c(Cl)c(Cl)c1Cl | -13.2% [at 6.97 µM] (inactive) | –
COc1ccc(Cc2nccc3cc(OC)c(OC)cc23)cc1OC | 1.93% [at 35.3 µM] (inactive) | –
CCN(CC)CCN1C(=O)CN=C(c2ccccc2F)c2cc(Cl)ccc21 | 0.836% [at 35.3 µM] (inactive) | –
CCNc1nc(NC(C)C(C)C)nc(SC)n1 (stereo not given) | -1.47% (inactive) | –
CCCCCCCCCCCCCCn1cc[n+](C)c1 | – | 55 µM (active) and 54.4 µM (active) and inactive
CCOC(=O)Cc1ccccc1 | 1.24% (inactive) | –
Oc1cc(Cl)cc(Cl)c1 | 26.2% (inactive) | –
Clc1ccc(C2(Cn3cncn3)OCCO2)c(Cl)c1 | 2.33% (inactive) | –
CNC(=O)Oc1cc(C)cc(C(C)C)c1 | 0.187% (inactive) | –
O=c1[nH]c2cc(Cl)ccc2n1C1CCNCC1 | 1.17% [at 35.3 µM] (inactive) | –
CCN(CC)Cc1nccn1-c1ccc([N+](=O)[O-])cc1C(=O)c1ccccc1Cl | 16.2% [at 35.3 µM] (inactive) | –
C1=CCC=C1 | -4.17% (inactive) | –
C=CCBr | -1.7% (inactive) | –
O=C1C[C@@H]2OCC=C3CN4CC[C@]56c7ccccc7N1[C@H]5[C@H]2[C@H]3C[C@H]46 | 0.963% [at 35.3 µM] (inactive) | –
